Compound activity from PubChem BioAssay.
The list is not random: actives were taken first. Their share in the collection is about 2.3%.
SENP8 block-1 – blocks human SENP8 cleavage of Nedd8 substrate | Q96LD8 | inhibition, % at 20 µM | AID 602440 | actives 0.64% (n = 360,000) | recombinant SENP8, Nedd8 substrate fluorescence; in the data active means inhibition mostly above about 40%, no sharp cut-off; inactive means mostly below about 27%
HSP90 refold inh – HSP90 refolding inhibition in rabbit reticulocyte lysate | luciferase refolding luminescence, 3 h | inhibition, % at 5.6 µM | actives 0.91% (n = 290,000);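 active means inhibition above the screen-wide mean plus 3 SD, computed separately per campaign, cut at about 16% in these data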;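 further: 0% = DMSO wells and 100% = 60 µM geldanamycin wells; inhibitors lower the luminescence because luciferase stays unfolded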
LGR2 antag – inhibitors of bursicon-induced Drosophila LGR2 receptor cAMP signaling; HEK293 LGR2, CRE-luciferase, bursicon-stimulated, 4 h; AID 720647; actives 0.35% (n = 380,000); inhibition, % at 9.99 µM;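 active means drop in luminescence signal, shown as inhibition above about 50% in the replicate tests, limit read from the data, passing the limit was not always enough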;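 further: agonist challenge used bursicon conditioned medium at about half maximal strength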
SENP7 inh – blocks the human protease SENP7 | recombinant SENP7, Z-RLRGG-aminoluciferin luminescence, 40 min | inhibition, % at 5 µM | Q9BQF6 | actives 1.5% (n = 330,000);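 active means inhibition above about 50% at the single test dose, limit read from the data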;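 further: plate controls were DMSO with enzyme for no effect and no enzyme buffer wells for full effect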
Target sequence (Q9BQF6 706-1050 limits assumed): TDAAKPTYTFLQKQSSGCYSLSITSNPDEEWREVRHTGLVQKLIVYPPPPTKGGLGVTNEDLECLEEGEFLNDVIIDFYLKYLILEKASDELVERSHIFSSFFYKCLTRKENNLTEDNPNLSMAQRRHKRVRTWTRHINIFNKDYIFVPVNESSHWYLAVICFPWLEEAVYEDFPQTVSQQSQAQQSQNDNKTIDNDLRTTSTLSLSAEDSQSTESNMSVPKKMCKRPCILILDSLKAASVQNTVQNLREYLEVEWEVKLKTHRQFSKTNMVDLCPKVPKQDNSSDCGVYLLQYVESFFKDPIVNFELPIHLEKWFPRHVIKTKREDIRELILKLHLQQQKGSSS
SENP6 block – blocks the human protease SENP6 | Recombinant SENP6 catalytic domain, aminoluciferin luminescence | inhibition, % at 10 µM | actives 1.8% (n = 330,000);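 active means inhibition above about 50% at the single tested dose, limit read from the data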;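 further: plate controls were DMSO wells with enzyme for no effect and DMSO wells lacking enzyme for full effect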
SENP8 block-2 – inhibitors of human SENP8 protease. purified SENP8, Z-RLRGG-aminoluciferin cleavage, luminescence. Q96LD8. actives 1.2% (n = 330,000). inhibition, % at 10 µM; in the data active means inhibition above about 50%
SENP8 conf – human SENP8 inhibition, confirmed; shares compounds with SENP7 inh; Recombinant SENP8, Z-RLRGG-aminoluciferin luminescence, 60 min; inhibition, % at 12.5 µM; actives 40% (n = 6,200);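 active means mean inhibition across replicates above about 50%, limit read from the data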
SENP6 confirm – confirmation of human SENP6 protease inhibitors; inhibition, % at 12.5 µM; recombinant SENP6, Z-RLRGG-aminoluciferin luminescence; actives 58% (n = 6,200); shares compounds with SENP7 inh
SENP7 conf – confirmation of human SENP7 protease inhibitors; shares compounds with SENP7 inh; actives 69% (n = 6,200); inhibition, % at 12.5 µM; recombinant SENP7, Z-RLRGG-aminoluciferin luminescence, 40 min
Casp3 select – caspase-3 inhibition (SENP selectivity assay) | shares compounds with SENP7 inh | inhibition, % at 12.5 µM | purified caspase-3, Z-DEVD-aminoluciferin luminescence, 60 min | actives 60% (n = 6,200);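 active means mean inhibition above about 50%, limit read from the data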;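 further: plate controls were enzyme with DMSO for no effect and wells without caspase-3 for full effect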
Target sequence (P42574 28-227 limits assumed): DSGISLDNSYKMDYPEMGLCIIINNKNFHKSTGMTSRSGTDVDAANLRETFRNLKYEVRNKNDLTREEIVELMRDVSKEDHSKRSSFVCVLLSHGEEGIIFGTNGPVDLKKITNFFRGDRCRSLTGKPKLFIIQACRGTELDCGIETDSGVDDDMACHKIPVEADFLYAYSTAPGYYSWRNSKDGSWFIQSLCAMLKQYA
SENP luc ctr – luminescence interference (SENP counter-screen); shares compounds with SENP7 inh; Pre-incubated SENP8/Z-RLRGG-aminoluciferin, luciferase luminescence interference; inhibition, % at 12.5 µM; actives 39% (n = 6,200); AID 488919;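 active means mean inhibition above about 50% when retested at one dose, limit read from the data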;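 further: plate controls were DMSO wells with completed reaction for no effect and substrate without enzyme for full effect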
The depositor's hits bear a star.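 How the source made its calls, unless noted: active means mean inhibition above about 50% in the one-dose retest (limit read from the data); inactive means the rest.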

N/C(=N\OC(=O)c1ccc2ccccc2c1)c1ccccc1Cl was read as SENP8 block-1 0, HSP90 refold inh 0, LGR2 antag -103, SENP7 inh 78*, SENP6 block 73*, SENP8 block-2 68*, SENP8 conf 82*, SENP6 confirm 81*, SENP7 conf 94*, Casp3 select 71* and SENP luc ctr 83*.
`Cc1cc(C(=O)Nc2ccc(OCc3ccccc3)cc2)c(C)o1` gave SENP8 block-1 18, HSP90 refold inh -5, LGR2 antag -36, SENP7 inh 99*, SENP6 block 101*, SENP8 block-2 94*, SENP8 conf 74*, SENP6 confirm 96*, SENP7 conf 101*, Casp3 select 95* and SENP luc ctr 64*.
CCOc1cc(CNc2ccc(Br)cc2)cc(Br)c1OCC(=O)NC(C)(C)C was read as SENP8 block-1 4, HSP90 refold inh 7, LGR2 antag 15, SENP7 inh 8, SENP6 block -17 and SENP8 block-2 0.
Screening COc1ccc(/C=C/c2nnc(NC(C)=O)s2)cc1 returned SENP8 block-1 -442, HSP90 refold inh -3, SENP7 inh 40, SENP6 block 37 and SENP8 block-2 38.
COC(=O)c1ccc(/C=C/c2ccc3cccc(OC(C)=O)c3n2)cc1 was read as SENP8 block-1 -397, HSP90 refold inh -4, LGR2 antag -30, SENP7 inh 91*, SENP6 block 95*, SENP8 block-2 87*, SENP8 conf 79*, SENP6 confirm 90*, SENP7 conf 98*, Casp3 select 86* and SENP luc ctr 7.
`O=C(/C=C/c1ccc(Cl)cc1)c1cccnc1` gave SENP8 block-1 15, HSP90 refold inh 3, SENP7 inh -8, SENP6 block -4 and SENP8 block-2 -8.
Screening COc1ccccc1-n1c(SCC(=O)NC2CCS(=O)(=O)C2)nc2cc([N+](=O)[O-])ccc21 (stereo not drawn) returned SENP8 block-1 20, HSP90 refold inh -5, LGR2 antag 0, SENP7 inh 9, SENP6 block -6 and SENP8 block-2 3.
CCCC(=O)Nc1ccc2c(c1)C(=O)N(C)C[C@H](OC)[C@H](C)CN(C(=O)CC)[C@@H](C)CO2 was read as LGR2 antag 6.
For COCCNC(=O)/C(C#N)=C/c1cccc(/C=C(\C#N)C(=O)NCCOC)c1 the results were SENP8 block-1 9, HSP90 refold inh -4 and LGR2 antag -1.
Cc1ccc(-c2nc3cc(N)ccc3o2)c(C)c1 was read as SENP8 block-1 -482, HSP90 refold inh 4, SENP7 inh 67*, SENP6 block 83*, SENP8 block-2 69*, SENP8 conf 58*, SENP6 confirm 73*, SENP7 conf 92*, Casp3 select 55* and SENP luc ctr 28.
For Cc1noc(C)c1NC(=O)N(C)C[C@@H]1Oc2ccc(NC(=O)CCC(F)(F)F)cc2CC(=O)N([C@@H](C)CO)C[C@H]1C the results were LGR2 antag -5.
`O=C(N/N=C/c1c(O)ccc2ccccc12)c1[nH]ncc1Br` gave SENP8 block-1 -40, HSP90 refold inh -3, LGR2 antag -10, SENP7 inh 19, SENP6 block 51*, SENP8 block-2 18, SENP8 conf 33, SENP6 confirm 41, SENP7 conf 77*, Casp3 select 28 and SENP luc ctr 48.
`CN(C)c1ccc(/C=N/N=C/c2ccccc2O)cc1` gave SENP8 block-1 -26, HSP90 refold inh -6, LGR2 antag 56*, SENP7 inh 97*, SENP6 block 86*, SENP8 block-2 84*, SENP8 conf 47, SENP6 confirm 58*, SENP7 conf 61*, Casp3 select 59* and SENP luc ctr 34.
Screening CS(=O)(=O)N1CC2(C1)[C@@H](c1ccccc1)[C@H](CO)N2Cc1ccc(F)cc1 returned LGR2 antag 1.
For O=C(N/N=C/c1cc2c(cc1Cl)OCO2)c1cccc(Br)c1 the results were SENP8 block-1 -139, HSP90 refold inh 1, LGR2 antag -41, SENP7 inh 48, SENP6 block 51*, SENP8 block-2 5, SENP8 conf 15, SENP6 confirm 22, SENP7 conf 33, Casp3 select 31 and SENP luc ctr 8.
`C[C@H](CO)N1C[C@H](C)[C@@H](CN(C)Cc2ccccc2)Oc2ncc(C#CCN(C)C)cc2C1=O` gave LGR2 antag 1.
Screening CCN(CC)c1ccc(C=Nc2ccc(C)cc2)c(O)c1 returned SENP8 block-1 21, HSP90 refold inh 7, SENP7 inh -2, SENP6 block 0 and SENP8 block-2 -1.
Screening O=C(Nc1cccnc1Cl)c1noc2c1CCc1ccccc1-2 returned SENP8 block-1 15, HSP90 refold inh 3, LGR2 antag -39, SENP7 inh 65*, SENP6 block 31, SENP8 block-2 -5, SENP8 conf 3, SENP6 confirm 7, SENP7 conf 24, Casp3 select 20 and SENP luc ctr 7.
`O=C(C[C@H]1C[C@@H]2c3cc(NC(=O)NC4CCCCC4)ccc3O[C@@H]2[C@H](CO)O1)NC1CCCCC1` gave LGR2 antag 4.
`O=C(NC1CCC1)[C@@H]1[C@@H](CO)[C@@H]2Cn3c(ccc(-c4ccncc4)c3=O)[C@@H]2N1CCc1ccccc1` gave LGR2 antag 11.
Screening Cc1ccc(/C=N/Nc2nc3ccccc3s2)o1 returned SENP8 block-1 -76, HSP90 refold inh 4, LGR2 antag 19, SENP7 inh 83*, SENP6 block 97*, SENP8 block-2 90*, SENP8 conf 84*, SENP6 confirm 84*, SENP7 conf 99*, Casp3 select 81* and SENP luc ctr 48.
`Nc1ncnc2c1ncn2C1O[C@H](CO)[C@@H](O)[C@@H]1O` (stereo partly drawn) gave SENP8 block-1 10, LGR2 antag -4, SENP7 inh 9, SENP6 block -10 and SENP8 block-2 3.
Screening CCC(=O)N1CC(=O)N2[C@@H](CO)[C@H](c3ccc(-c4ccc(C(=O)N(C)C)cc4)cc3)[C@@H]2C1 returned LGR2 antag 3.
